Source: PubChem (National Center for Advancing Translational Sciences (NCATS))
Rows were chosen to be rich in hits. Some 19% of all compounds tested hit in one or more screens of this group.
HT1080-NT tox – kills 2HG-producing HT-1080-NT fibrosarcoma cells. HT-1080-NT fibrosarcoma viability, CellTiter-Glo ATP luminescence, 48 h. Potency, µM (titrated, usually from 46.1 µM), without a hit: top-dose activity, negative = less viability, actives largely listed as cytotoxic. actives 1.6% (n = 360,000). AID 686970;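 also: NT is the 2HG producing partner of a matched IDH1 knockdown line; potency is read from the fitted curve at half-maximal effect; 0% = DMSO-treated cells and -100% = media-only wells without cells; nearly all actives have a fitted effect of over 55% in size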
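Viability of the 2HG-overproducing fibrosarcoma line after 48 hours of compound exposure at 37 degrees C was determined by luminescence with CellTiter-Glo, and concentration-effect curves were then fitted and categorized.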
TDP1 cell CPT – growth inhibition of DT40 Tdp1-/-;hTDP1 cells with camptothecin (screen for TDP1 inhibitors) | chicken DT40 Tdp1-/-;hTDP1 cells + 20 nM CPT, ATP luminescence, 48 h | Potency, µM (doses to about 46.2 µM), inactives show top-dose activity change, negative = growth inhibition, usual class: inhibitors | actives 12% (n = 420,000) | AID 686979; also: potency is read from the fitted curve at half-maximal effect; nearly all actives have a fitted effect of over 55% in size
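Cell growth measured by CellTiter-Glo luminescence after a minimum 48 h, 37 C compound exposure with 20 nM CPT in Tdp1-knockout DT40 cells stably expressing hTDP1, seeded 400/well; qHTS titration format.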
IL1B secr inh – blocks inflammasome-driven IL-1 beta release; THP-1 LPS/ATP IL-1B secretion, AlphaLISA, 16 h; active compounds read low; activity change, % at 57.5 µM; actives 4.7% (n = 360,000); in the data active = activity change below about -50%; inconclusive = mostly about -30% to -49%
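THP-1 cells pretreated 1 hr with compounds (up to 57.5 uM final), then stimulated with LPS (250 ng/mL final) plus ATP (1.25 mM final); secreted IL-1B measured by AlphaLISA after 16 hr, decreased signal indicating inhibition.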
HT1080 IDH1KD tx – HT-1080 IDH1 knockdown cell toxicity (counter line). HT-1080 IDH1 knockdown viability, ATP luminescence, 48 h. Potency, µM (highest dose often 46.1 µM), for the others: at the highest dose activity, negative = toxicity, most hits filed as cytotoxic. actives 2% (n = 360,000);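 also: potency is read from the fitted curve at half-maximal effect; 0% = DMSO wells and -100% = cell-free medium wells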
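After a 2 h attachment period, IDH1KD HT-1080 cells took pin-transferred compound for 48 h at 37 °C; ATP-based luminescence after 10 min room-temperature reagent incubation reported viability.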
TDP1 cell noCPT – qHTS for Inhibitors of human tyrosyl-DNA phosphodiesterase 1 (TDP1): qHTS in cells in absence of CPT. DT40 Tdp1-/- hTDP1 cells, no CPT, ATP luminescence, 48 h. Potency, µM (series often up to 46.2 µM), for the others: at the highest dose activity change, negative = growth inhibition, hits mostly inhibitors. actives 15% (n = 420,000). AID 686978, 2013; also: potency is read from the fitted curve at half-maximal effect; nearly all actives have a fitted effect of over 55% in size
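Chicken DT40 Tdp1-/- cells stably complemented with human TDP1 were seeded at 400 cells/well with DMSO in place of 20 nM camptothecin. After compound pinning, cells grew at least 48 hr at 37 °C; viability read by CellTiter-Glo luminescence.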
Active calls of the source: *; ? = inconclusive; / = no result shown. Unless noted, calls follow the shape of the dose curve; as a rule, active = well fitted curve in the direction sought with a large enough effect; inconclusive = small, poorly fitted or top-dose-only effect, or another doubt; inactive = no such curve, though single readings can be large; an effect the other way counts as inactive or inconclusive. Unless noted, % is scaled to controls: 0 for no effect and ±100 for the full control effect.

SMILES	HT1080-NT tox	TDP1 cell CPT	IL1B secr inh	HT1080 IDH1KD tx	TDP1 cell noCPT
CCc1ccccc1NC(=O)c1cc([N+](=O)[O-])ccc1N1CCOCC1	19%	-19%	26	7%	12%
Nc1nc2ccccc2n1C(=O)c1ccccc1	?	?	9	?	18µM*
O=C(/C=C/c1cccc([N+](=O)[O-])c1)n1cnc2ccccc21	?	2.6µM*	-68*	2.6µM*	2.6µM*
CC(C)(C)c1ccc(C(=O)c2c[nH]c(C(=O)NCc3cccnc3)c2)cc1	-3%	18µM*	-11	-6%	16µM*
CCN(CC)c1ccc(C(=O)OCC(=O)Nc2cccc(S(=O)(=O)NC3=NCCCCC3)c2)cc1	2%	?	-7	9%	18µM*
Nn1c(SCC(=O)N2CCCC2)nnc1C1CCCCC1	-1%	-1%	-14	-7%	-1%
OCCNc1nc(Nc2ccccc2)nc2ccccc12	-14%	10µM*	/	-11%	13µM*
Cc1ccc(C)c(NC(=O)c2cnn3ccccc23)c1	1%	5.8µM*	39	-10%	12µM*
O=C(CCC(=O)N1CCSc2ccccc21)NCc1ccccc1Cl	/	10µM*	/	/	?
Cc1cc(N2CCN(C)CC2)nc2ccc(NC(=O)CCC(=O)NCc3ccco3)cc12	-11%	-23%	-13	-10%	-15%
COCCCN1CN(S(=O)(=O)c2cccs2)c2nc3ccccc3nc21	3%	11%	-6	8%	-22%
COc1ccc2[nH]c3c(c2c1)CCN1C(=O)N([C@@H](C)C(=O)NC2CCN(Cc4ccccc4)CC2)C(=O)[C@]31C	-5%	16µM*	-22	-17%	16µM*
COc1cccc(C(=O)N2CCN(Cc3nc(-c4ccoc4)oc3C)CC2)c1	0%	-12%	10	8%	-3%
CN(C(=O)CN1C(=O)S/C(=C\c2cccc(Cl)c2)C1=O)C1CCS(=O)(=O)C1 (stereo not given)	-6%	?	-20	-2%	?
COc1cc(C(=O)Nc2cccc(-c3nnc(-c4ccco4)o3)c2)ccc1OC(C)=O	-22%	13µM*	-88*	-25%	16µM*
Cc1cc(C)c(NC(=O)C(C)n2c(=O)cc(-c3ccccc3)c3c(C)nn(C)c32)c(C)c1 (stereo not given)	/	-10%	/	/	9%
COC(=O)[C@@]1(Sc2ccc(C)cc2)CC(=O)N[C@@H]1c1ccccc1	14%	6%	11	3%	-23%
O=C(NC(NC(=S)Nc1ccc(Cl)cc1)C(Cl)(Cl)Cl)c1ccco1 (stereo not given)	?	?	-102*	?	?
C=CCNC(=S)N/N=C(\C)c1ccc(OC)cc1	5%	?	-5	2%	?
COc1ccccc1C(=O)NNC(=O)c1nn(Cc2ccccc2)c(=O)c2ccccc12	-22%	21µM*	44	?	?
COCCCNC(=O)c1cc(C(=O)c2ccccc2Br)c[nH]1	-6%	6%	-14	-4%	-28%
Cc1noc(C)c1-c1cc(N2CCN(C)CC2)ncn1	/	-12%	/	/	-1%
Cc1cccnc1C1=NOC(Cc2ccccc2)C(=O)N1Cc1ccc2c(c1)OCO2 (stereo not given)	5%	-2%	9	0%	?
CCOC(=O)C1CCCN(C(=O)c2oc3ccccc3c2C)CC1 (stereo not given)	7%	?	24	8%	-29%
COc1cccc(Cn2c(=O)n(-c3cccc(Cl)c3)c(=O)c3c4c(sc32)CN(C(C)=O)CC4)c1	/	?	/	/	18µM*
SMILES	HT1080-NT tox	TDP1 cell CPT	IL1B secr inh	HT1080 IDH1KD tx	TDP1 cell noCPT
COc1ccc(CCN2C(=O)N(c3ccc(F)cc3)C(=O)C2CC(=O)Nc2ccc(OC)cc2)cc1 (stereo not given)	/	12µM*	/	/	?
COc1cc(-c2coc3c(C(=O)NCc4ccccc4)cccc23)ccc1O	18µM*	18µM*	?	?	-76%
Nc1ncnc(N)c1NC(=O)c1ccc(OCc2ccccc2)cc1	7%	-4%	30	8%	-23%
CCCCOC(=O)c1ccc(NC(=S)NC(=O)c2c(Cl)cnn2CC)cc1	-6%	?	77	-8%	?
COc1cc(OC)c(-c2oc3ccccc3c(=O)c2O)c(OC)c1	?	8.2µM*	9	?	7.3µM*
COc1cc(NC(=O)CCc2nnc3ccc(N4CCCCC4)nn23)cc(OC)c1OC	-5%	-26%	4	-9%	1%
CCCn1c(N)c(C(=O)COC(=O)c2cccc(S(=O)(=O)N3CCOCC3)c2)c(=O)[nH]c1=O	0%	1%	7	8%	3%
O=C(Nc1ccc(Br)cn1)c1coc(=O)c(Br)c1	-9%	1.5µM*	?	-18%	3.7µM*
C=CCn1c(SCCCc2ccccc2)nc2c1c(=O)[nH]c(=O)n2C	-1%	?	54	-1%	26µM*
CC(=O)N(C)Cc1ccc(C(=O)CCl)cc1	-2%	1µM*	-106*	-16%	0.92µM*
CC(C)(C)NCCOCCOc1ccccc1-c1ccccc1	0%	12µM*	5	-2%	?
Cc1cccc(-n2c(SCC(N)=O)nc3c(c2=O)C2(CCCC2)Cc2ccccc2-3)c1	?	0%	-19	?	0%
Cc1sc2ncnc(N3CCC(C(=O)Nc4sc5c(c4C(N)=O)CCC(C)C5)CC3)c2c1C (stereo not given)	10%	?	-2	13%	?
COc1ccc(C(=O)Nc2ccc3ccccc3c2)cc1OC	0%	2%	-22	14%	-14%
CCN(Cc1ccccc1)c1ccc(/C=C/c2nccc3ccccc23)cc1	/	13µM*	/	/	?
COc1cccc(-c2nn(C)c3sc(C(=O)NCc4ccc(C)cc4)cc23)c1	-21%	?	-19	-16%	?
COc1cc(NC(=O)CN(C)Cc2cccc(F)c2)c(C)cc1[N+](=O)[O-]	20%	?	3	19%	21µM*
O=Nc1ccc(NO)c2ccccc12	?	?	-7	16µM*	13µM*
COc1cccc(CCc2nnc(CCC(=O)NC(C)c3c(C)nn(C)c3C)o2)c1 (stereo not given)	-3%	7%	-3	4%	14%
CCC(=O)C1CCCN(C(=O)CCc2nnc(C3(c4ccc(Cl)cc4)CCC3)o2)C1 (stereo not given)	0%	23µM*	1	-3%	?
Cc1ccc(Cl)cc1N1CCN(CCCNC(=O)c2nnc(Cc3cccc(Cl)c3)o2)CC1	/	21µM*	/	/	10µM*
CCOc1ccc(-n2nc3ccc(NC(=O)CC)cc3n2)cc1	?	-1%	-13	?	-13%
